Cycloheximide cs: counter-screen for Shiga toxin inhibitors: cycloheximide protein synthesis inhibition; cell reporter, cycloheximide protein synthesis inhibition counterscreen; max response, %; 300,000 compounds, 12% hits; AID 2314; in the data active = max response mostly above about 13%, no sharp cut-off; inactive = mostly below about 14%; note: read at 38.3 µM for the half of the compounds with a filed dose
Pf growth 96h: P. falciparum growth inhibition at 96 hours; P. falciparum luciferase reporter growth, 96 h; 320,000 compounds, 6.9% hits; Potency, µM (titrated, usually from 28.7 µM), most hits filed as inhibitors
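Delayed-death screen, second-generation endpoint: infected erythrocytes, 2% hematocrit, 0.05% parasitemia final; 96 hours at 37 C, 5% CO2; luciferase detection reagent; luminescence decrease equals reduced growth.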
Shiga toxin inh: Shiga toxin inhibition. Vero cells, Shiga toxin protein synthesis inhibition reporter. 290,000 compounds, 9.2% hits. AID 2315. inhibition, % at 38.7 µM; in the data active = inhibition mostly above about 28%, no sharp cut-off; inactive = mostly below about 43%
Pf growth 48h: P. falciparum growth inhibition at 48 hours (one generation) | AID 504832 | Potency, µM (titrated, usually from 28.7 µM), usual class: inhibitors | 310,000 compounds, 5.9% hits | P. falciparum luciferase growth in erythrocytes, 48 h
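Growth was read as firefly luciferase luminescence after a 48 h, 37 C, 5% CO2 exposure of compounds to reporter-bearing P. falciparum cultures (0.1% parasitemia, 2% hematocrit final) in Albumax-supplemented RPMI 1640.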
LmPK inhibitor: LmPK (Leishmania mexicana) enzyme inhibition | Q27686 | purified LmPK, Kinase-Glo ATP luminescence, 1 h | Potency, µM (highest dose often 57.5 µM), hits mostly inhibitors | 290,000 compounds, 0.37% hits
Target sequence (Q27686 whole entry, looked up): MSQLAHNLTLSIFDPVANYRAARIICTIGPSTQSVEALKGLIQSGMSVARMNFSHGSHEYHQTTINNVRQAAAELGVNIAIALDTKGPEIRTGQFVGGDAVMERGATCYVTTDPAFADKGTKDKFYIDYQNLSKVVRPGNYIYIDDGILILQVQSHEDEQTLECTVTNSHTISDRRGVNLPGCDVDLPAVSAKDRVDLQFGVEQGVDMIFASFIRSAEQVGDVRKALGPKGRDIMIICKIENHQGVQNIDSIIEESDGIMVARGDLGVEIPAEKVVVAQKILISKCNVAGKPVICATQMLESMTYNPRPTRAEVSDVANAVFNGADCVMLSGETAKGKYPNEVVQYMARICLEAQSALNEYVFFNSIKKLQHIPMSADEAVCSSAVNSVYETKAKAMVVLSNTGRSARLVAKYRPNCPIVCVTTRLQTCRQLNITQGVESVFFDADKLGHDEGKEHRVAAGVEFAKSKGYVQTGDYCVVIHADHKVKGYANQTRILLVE
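qHTS format; LmPK 0.1 nM; substrates PEP 0.5 mM and ADP 0.1 mM. One-hour room-temperature incubation, then coupled luciferase luminescence; 0.5 nM enzyme wells mark activation.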
A number is an active result; n = inactive; u = inconclusive; x = not tested or not shown; + = active, no number; [ ] = dose if it differs, or a comment. Compounds with a hit are over-represented: about 22% of the library has one in this group of screens. Unless noted, calls come from the whole dose curve; as a rule, active = well fitted inhibition curve with a large enough effect; inconclusive = small, poorly fitted or top-dose-only effect, or another doubt; inactive = no such curve, though single readings can be large or run the other way.

SMILES | Cycloheximide cs | Pf growth 96h | Shiga toxin inh | Pf growth 48h | LmPK inhibitor
O=c1c2sccc2n(Cc2cccc(F)c2)c(=O)n1-c1ccc(F)cc1 | n | u | n | n | n
CCOc1ccccc1Nc1nc(-c2sc(NC(=O)c3ccco3)nc2C)cs1 | n | 2.33µM | n | 14.7µM | n
O=C(CSc1nnnn1C1CCCC1)Nc1ccccc1F | 13 | n | 31 | n | n
CC1CCN(C(=O)C2CCN(S(=O)(=O)c3ccc4c(c3)CC(C)N4C(=O)C3CC3)CC2)CC1 (configuration not stated) | n | n | n | 9.3µM | n
O=C(CSc1nnc(NC(=O)c2ccco2)s1)Nc1ccccc1 | n | n | n | n | n
COC(=O)c1cccc(-c2ccc(/C=N/N3C(=O)C4C5C=CC(C6CC56)C4C3=O)o2)c1 (configuration not stated) | n | n | n | n | n
COc1ccc(-n2c(C)cc(/C=C3\SC(=O)NC3=O)c2C)cc1 | 41.6 | n | 58.3 | x | n
COc1ccc(OCCSc2nc3nc(C)cc(C)n3n2)cc1 | n | n | n | n | n
CN(C)S(=O)(=O)c1ccc2nc(NC(=O)c3cccnc3)sc2c1 | 29 | u | 107 | n | n
Cc1ccc(C(=O)O)cc1NC(=O)Nc1cccc2ccccc12 | n | 2.6µM | n | n | n
Cc1cc(C)n(Cc2ccc(NC(=O)c3ccc(COc4ccccc4Br)cc3)cc2)n1 | n | u | n | u | n
COC(=O)c1ccc([C@H]2C=C(C(=O)O)O[C@@H](OCc3ccc(CO)cc3)C2)cc1 | n | n | n | n | n
Cc1ccc(/C=N/NC(=O)c2csc(C)c2)o1 | 23 | u | + | n | n
CCOc1ccc2oc(C(=O)N(Cc3nnc(-c4ccccc4Cl)o3)C3CC3)c(C)c2c1 | x | 8.3µM | x | 12µM | x
COc1ccc(/C=C2\SC(=O)N(CCNC(=O)C3CC4C=CC3C4)C2=O)cc1 (configuration not stated) | 57.8 | n | 101.2 | n | n
COc1cc(/C=C2/C(=O)NN(c3cccc(C)c3)C2=O)ccc1OC(=O)c1ccco1 | n | 4.15µM | n | n | n
O=C1C2CC=C(Cl)CC2C(=O)N1CCc1ccccc1 (configuration not stated) | n | x | n | u | n
N=c1c(C(=O)NCC2CCCO2)cc2c(=O)n3ccccc3nc2n1Cc1ccccc1 (configuration not stated) | n | u | n | u | n
COCCN1C(=O)/C(=C/c2ccc(Oc3ccc([N+](=O)[O-])cn3)c(OC)c2)SC1=Nc1ccccc1 | n | 1.5µM | n | n | n
Cc1nc(-c2ccccc2)sc1-c1nc(-c2cccnc2)ncc1S(=O)(=O)c1ccccc1 | n | u | n | u | n
CCCN(CC(=O)Nc1ccccc1OC)C(=O)CC1CCCC1 | x | n | x | u | x
Cc1ccc2[nH]c(=O)c(C(c3nnnn3C3CCCC3)N3CCCc4ccccc43)cc2c1 (configuration not stated) | n | n | n | u | n
CCCCNC(=O)Nc1c(C(=O)OCC)[nH]c2ccccc12 | n | 8.28µM | n | n | n
O=C(O)/C(=N/NC(=O)c1ccc(Cl)cc1)c1ccccc1 | 22.9 | n | n | n | n
Cc1ccc(S(=O)(=O)N2CCOCC2)cc1NC(=O)COC(=O)c1ccc(OCc2c(C)noc2C)cc1 | n | u | n | 13µM | n
SMILES | Cycloheximide cs | Pf growth 96h | Shiga toxin inh | Pf growth 48h | LmPK inhibitor
CC(C)(C)c1cc(NCc2ccccn2)n2ncc(-c3ccc(Cl)cc3)c2n1 | n | u | n | 3.3µM | n
NC(=O)NC(=O)CSc1nnc(-c2ccco2)n1Cc1ccccc1 | n | n | n | n | n
O=C(CSc1nc2ncccc2[nH]1)c1cccc([N+](=O)[O-])c1 | 19 | u | n | u | n
CC(Cc1ccc(C(C)(C)C)cc1)CN1CCCCC1 (configuration not stated) | n | x | n | x | x
CCOC(=O)c1c(NC(=O)CCC(=O)O)sc2c1CC(C)(C)OC2 | n | n | n | n | n
CCc1ccccc1NC1Nc2cc(C)nn2S1 (configuration not stated) | n | n | n | n | n
COc1ccc(OCc2nnc(SCC(=O)c3ccccc3)o2)cc1 | n | n | n | n | n
O=C(Nc1nccs1)c1ccccc1[N+](=O)[O-] | n | u | n | n | n
Cc1ccc(Nc2nc3ccccc3[nH]2)nc1 | 26 | u | 53 | 3.3µM | n
CCc1nc(N2CCC3(CC2)OCCO3)c2nnn(Cc3ccccc3)c2n1 | n | n | n | u | n
CC(C)c1nnc(NC(=O)c2ccc3c(c2)OCO3)s1 | 39.9 | n | 125.2 | n | n
O=C(CCCl)Nc1cccc2cccnc12 | 48 | x | n | x | x
O=C(c1c[nH]c2ccccc12)N1CCOCC1 | n | n | n | u | n
CC(C)CCN1CCNC(=O)C1CC(=O)N(C)CCCN1CCOCC1 (configuration not stated) | n | n | n | n | n
CC(=NC1CC1)C1=C(O)c2ccccc2C1=O | 50 | n | 55 | x | n

Screening data (PubChem)
